In PubChem BioAssay AID720616 (Broad Institute, 2013) one finds outcome data, which are given here for three molecules.

Measured potencies and affinities stand elsewhere. Calls of active or inactive are those of the source.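 The calls were made as follows: active = ATP viability loss whose half-effect dose is at most twice the top dose, in all three treatment times; inconclusive = calls differ between the treatment times; inactive = inactive at every treatment time.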

The assay can be described thus: U-251 glioblastoma cell viability loss, late-stage follow-up, mechanism study for HRAS target identification, CellTiter-Glo ATP luminescence, several timepoints, dry powder (AID 720616). Conditions: U-251 glioblastoma viability; series mostly up to 35 µM. For orientation: Cellular ATP, detected with luciferase, serves as a proxy for viable cell number.
For the molecule `Cc1onc(C(=O)N2CCN(C(c3ccncc3)c3ccncc3)CC2)c1[N+](=O)[O-]`, the outcome was inactive. For `Cc1onc(C(=O)N2CCN(C(c3ccc(Cl)cc3)c3ccc(Cl)cc3)CC2)c1[N+](=O)[O-]` the value was “inactive”. The value for `CCC(=O)N(c1ccc(OC)c(Cl)c1)C(C(=O)NCCc1ccccc1)c1cccs1` (stereo not drawn) was “inactive”.
